# Test results reported in PubChem BioAssay AID463173 (ICCB-Longwood Screening Facility, Harvard Medical School, 2010).
# The campaign covered roughly 52,000 compounds. About 1,700 (3.3%) were called active. The sample holds actives, similar compounds and a random draw of the others, so the mix is not that of the screen. Cut-off read from the data, not from the text of the source: active = survival mostly below about 52% (no sharp cut-off); inactive = mostly above about 56%.
# Test system: Wild type
# Experiment: growth inhibition of S. aureus wild type versus tarO mutant, primary screen, teichoic acid synthesis inhibitors, RN4220, OD600 (AID 463173)
# Conditions: S. aureus RN4220 wild type/DeltatarO growth, OD600, 18 h, hits give low values, screened at 18.75 µg/mL (by protocol)
row,SMILES,survival
1,CCOC(=O)c1cnc2c(Cl)cc(Cl)cc2c1Nc1cc(C(=O)O)ccc1C,61% (inactive)
2,COc1ccc(F)cc1S(=O)(=O)NCCc1sc2nc(-c3ccc(F)cc3)nn2c1C,57% (inactive)
3,COc1cccc(Nc2sc(C(=O)c3ccc(Cl)cc3)c(N)c2C(=O)NCc2ccc(C)cc2)c1,76% (inactive)
4,O=C(Nc1ccccc1Cl)c1sc2cccc(Cl)c2c1Cl,72% (inactive)
5,Cc1ccc(-n2nc(C(=O)Nc3ccc(C)c(F)c3)c(=O)n(C)c2=O)cc1,68% (inactive)
6,CN(C)CCNC(=O)c1ccc(-n2c(-c3ccccc3)cc3c2CCCC3)cc1,29% (inactive)
7,O=C(c1nc(-c2ccc(Cl)cc2)n2c1CCCCC2)N1CCN(c2ccc(F)cc2)CC1,70% (inactive)
8,CCCN1C(=O)CN(C2CCCCCC2)C(=O)C1c1ccc(OCC)c(OC)c1 (stereo unspecified),120% (inactive)
9,CCCn1c2ccccc2c2cnn(CC(=O)NCCCOC(C)C)c(=O)c21,-6% (active)
10,Cc1ccc(-c2onc(C)c2C)cc1S(=O)(=O)N1CCc2ccccc21,117% (inactive)
11,CCOC(=O)c1cnc2ccc(C(=O)OC)cc2c1Nc1ccc(OCc2ccccc2Cl)cc1,129% (inactive)
12,Cc1cccc(OCC(=O)Nc2c(C(=O)N3CCN(c4ccccc4)CC3)oc3ccccc23)c1,86% (inactive)
13,O=C(CCSCc1cccc(Cl)c1)NCc1ccc(F)cc1Cl,66% (inactive)
14,Cc1ccc(Nc2nc3nonc3n3cnnc23)cc1Cl,88% (inactive)
15,Cc1ccc(C)c(NC(=O)CN(Cc2ccccc2)S(=O)(=O)c2ccc3nc(C)sc3c2)c1,66% (inactive)
16,N#C/C(=C/c1ccc(Cl)cc1)c1nc(-c2ccc(Br)cc2)cs1,83% (inactive)
17,COc1ccc(CCNC(=O)C2COc3ccccc3C2)cc1OC (stereo unspecified),59% (inactive)
18,CC1CCN(S(=O)(=O)c2ccc3c(c2)N(C)C(=O)CC(=O)N3C)CC1,74% (inactive)
19,COc1ccc(NC(=O)CN2C(=O)CC(c3ccc(C)c(C)c3)=Nc3ccccc32)cc1OC,76% (inactive)
20,O=C(Nc1cc2c(cc1C(=O)c1ccccc1)OCCO2)c1ccc(Br)cc1,86% (inactive)
21,COc1ccc(-c2nc(SCC(=O)Nc3ccc4c(c3)OCCO4)c(-c3ccc(F)cc3)[nH]2)cc1OC,62% (inactive)
22,O=C1NCN(c2ccccc2)C12CCN(c1nnnn1-c1ccccc1)CC2,102% (inactive)
23,CCOc1cccc2sc(NC(=O)c3ccc(S(=O)(=O)N4CCCCC4)cc3)nc12,75% (inactive)
24,COc1ccccc1N1CCN(c2ncnc3c2cnn3-c2cc(Cl)ccc2C)CC1,136% (inactive)

row,SMILES,survival
1,CC(=O)NC(C)c1nc2ccccc2n1Cc1ccccc1Cl (stereo unspecified),91% (inactive)
2,COc1ccc(CNC(=O)CSc2n[nH]c(-c3ccc(OC)cc3)n2)cc1,-6% (active)
3,COc1cc(CNc2ccc3[nH]c(=O)[nH]c3c2)cc(Br)c1OCc1ccc(F)cc1,117% (inactive)
4,O=C(CS(=O)(=O)c1cccc2nsnc12)N1CCN(c2ccc(F)cc2)CC1,97% (inactive)
5,CC(=O)N1CCC2(CC1)OC(=O)C(C)=C2C(=O)Nc1cccc(Cl)c1C,82% (inactive)
6,O=C(CCCn1c(=O)[nH]c2ccc(Br)cc2c1=O)N1CCN(c2cccc(Cl)c2)CC1,6% (active)
7,CCn1c(N2CCN(C(=O)Nc3ccc(Cl)c(C(F)(F)F)c3)CC2)nc2ccccc21,0% (active)
8,COc1ccc(-n2nc3c(N4CCC(C(=O)NC5CCCCC5)CC4)nnc(C)c3c2C)cc1,73% (inactive)
9,COc1ccc(NC(=O)CSc2ccc(-c3cccs3)nn2)cc1,89% (inactive)
10,O=C(O)CCCn1c(=O)oc2ccccc21,99% (inactive)
11,Cc1ccnc(NS(=O)(=O)c2cc(-c3cc(C)no3)ccc2C)c1,78% (inactive)
12,COc1ccc(NC(=O)Cn2c(=O)oc3cc(S(=O)(=O)N4CCCC4)ccc32)cc1OC,79% (inactive)
13,CC1CCN(C(=O)CN(C)S(=O)(=O)c2ccc3ccccc3c2)CC1,115% (inactive)
14,CC1=C(C(=O)Nc2ccccc2)C(c2cccn2C)n2ncnc2N1 (stereo unspecified),76% (inactive)
15,Cc1ccc(Cn2c(SCC(=O)NCc3ccccc3)nc3ccsc3c2=O)cc1,76% (inactive)
16,c1ccc(N(c2ccccc2)c2nc(-n3nnc4ccccc43)nc(-n3nnc4ccccc43)n2)cc1,103% (inactive)
17,COc1ccc(CNC(=O)CSc2c3c(nc4ccc(Cl)cc24)CCCC3)cc1,76% (inactive)
18,CCc1ccccc1NC(=O)Cn1nc2c3cc(F)ccc3n(Cc3cccc(C)c3)cc-2c1=O,71% (inactive)
19,CCOc1ccc(CCNC(=O)c2c(C)oc3ncn(C)c(=O)c23)cc1,82% (inactive)
20,COc1ccc2c(c1)c1c(c(=O)n(Cc3ccccc3)c(=O)n1Cc1ccccc1Cl)n2C,84% (inactive)
21,CCOC(=O)c1cccc(NC(=O)N2CC(CC)Sc3ccccc32)c1 (stereo unspecified),84% (inactive)
22,Cc1cc(C)cc(Nc2cc(-c3ccccc3)nc(C)n2)c1,10% (active)
23,COC(=O)C(NC(=O)CCc1c(C)nc2cc(-c3cccc(F)c3)nn2c1C)C(C)C (stereo unspecified),80% (inactive)
24,CCCCCn1c(CCNC(=O)c2cccc(C)c2)nc2ccccc21,2% (active)

row,SMILES,survival
1,CCC1Oc2ccccc2N(CC(=O)NCc2ccccc2)C1=O (stereo unspecified),-3% (active)
2,CCOc1ccc(N2CC(c3nc4ccccc4n3CCOc3ccc(CC)cc3)CC2=O)cc1 (stereo unspecified),79% (inactive)
3,O=C(CSc1n[nH]c(-c2ccccc2Cl)n1)NCc1ccc(F)cc1,-6% (active)
4,Cc1ccc(Nc2nc3ccccc3c3nncn23)c(Cl)c1,132% (inactive)
5,Cc1cccc(CN2CCN(CC(=O)Nc3c(C)cccc3C)S2(=O)=O)c1,134% (inactive)
6,COC(=O)c1c(NC(=O)c2c(OC)cccc2OC)sc2c1CCCC2,3% (active)
7,Cc1cccc(N2CCN(C(=O)C3CCN(c4ncnc5c4nc4n5CCCCC4)CC3)CC2C)c1 (stereo unspecified),1% (active)
8,Cc1ccc(CN2CCC(CNC(=O)Nc3ccccc3F)CC2)cc1,118% (inactive)
9,Cc1cccc(-c2nc(Cn3c(SCc4cccc(C(F)(F)F)c4)nc4ccncc43)c(C)o2)c1,81% (inactive)
10,CCc1ccc(-n2nc(C)c3c(C(=O)Nc4ccc(Cl)cc4)cc(C)nc32)cc1,53% (inactive)
11,CC1CCCN(c2ccc(C(=O)NCc3ccccc3)cn2)C1 (stereo unspecified),103% (inactive)
12,O=C(CCC(=O)N1CC2CCCN2c2ccccc21)NCc1ccc(F)cc1 (stereo unspecified),-2% (active)
13,Cc1ccccc1OCCCCn1c(C2CC(=O)N(c3ccccc3Cl)C2)nc2ccccc21 (stereo unspecified),59% (inactive)
14,CCC(Oc1ccc(F)cc1)C(=O)Nc1nc(-c2ccc(F)cc2)ns1 (stereo unspecified),-1% (active)
15,CC(=O)N1c2c(cc(Br)cc2S(=O)(=O)Nc2ccc(OC(F)(F)F)cc2)CC1C (stereo unspecified),105% (inactive)
16,Cc1ccc(-c2nn(CCC(N)=O)c(=O)c3ccccc23)cc1,65% (inactive)
17,CC1=C(C(=O)Nc2ccccc2)C(c2ccc(C)o2)NC(=S)N1 (stereo unspecified),109% (inactive)
18,COC(=O)CNC(c1ccccc1)c1cc(Br)ccc1NC(=O)c1ccccc1 (stereo unspecified),62% (inactive)
19,Cc1nc2ccccc2c(=O)n1/N=C1\C(=O)N(C)c2ccccc21,108% (inactive)
20,Cc1cc(C)cc(Nc2ncnc3sc4c(c23)CCCC4)c1,-3% (active)
21,Cc1c(Cl)cccc1-c1ccc(/C=C(\C#N)c2nc3ccccc3[nH]2)o1,8% (active)
22,COc1ccc(-c2noc(CN(C(=O)c3ccc(C)cc3C)C(C)C)n2)cc1,0% (active)
23,CCOC(=O)N1CCN(c2ncnc3c2cnn3-c2ccccc2)CC1,112% (inactive)
24,CC(C)OC(=O)Cn1c(C2CC2)nc2ccccc2c1=O,115% (inactive)

row,SMILES,survival
1,CCOC(=O)c1cnc2ccc(OCC)cc2c1Nc1ccc(OCc2ccccc2Cl)cc1,5% (active)
2,COc1ccc(CCNC(=O)C(=O)NCC(c2ccc3c(c2)OCO3)N2CCOCC2)cc1OC (stereo unspecified),73% (inactive)
3,Cc1ccc(S(=O)(=O)N(CC(=O)N2CCC(C(N)=O)CC2)c2ccccc2F)cc1,98% (inactive)
4,CCOc1ccccc1NC(c1nnc(-c2ccccc2)o1)c1ccc(F)cc1Cl (stereo unspecified),2% (active)
5,CCN1c2ccccc2-c2nc(SCC(=O)NCc3ccc(C)cc3)ncc2S1(=O)=O,79% (inactive)
6,CN1CCN(C(=O)/C=C\C(=O)O)CC1,122% (inactive)
7,COc1ccc(NC(=O)c2oc3ccccc3c2NC(=O)Cc2cccs2)cc1,90% (inactive)
8,Cc1cn(C)c(CC(=O)NCc2ccc(Cl)cc2)c1C(=O)O,66% (inactive)
9,CCOc1cc(C2c3c(-c4ccc(Br)cc4)n[nH]c3C(=O)N2c2ccc(Cl)cc2)ccc1O (stereo unspecified),42% (inactive)
10,CCCCOC(=O)c1c(C)oc2ccc(NS(=O)(=O)c3ccc(F)cc3C)cc12,1% (active)
11,CC(C)(C)c1ccc(C2Sc3ccccc3NC3=C2C(=O)c2ccccc23)cc1 (stereo unspecified),82% (inactive)
12,Cc1ccc(-c2cc(C(=O)Oc3ccc(C#N)cc3)no2)cc1C,82% (inactive)
13,CC(C)c1ccc(NC(=O)c2ccc3oc(=O)c(S(=O)(=O)c4ccc(F)cc4)cc3c2)cc1,70% (inactive)
14,COc1ccc(Cn2c(CNS(=O)(=O)c3ccc(C)c(C)c3)nc3cccnc32)cc1,-1% (active)
15,Cc1ccc(CNS(=O)(=O)c2cc(Br)cc3c2N(C(=O)C2CC2)CC3)cc1,66% (inactive)
16,COc1ccc(N(Cc2cccs2)C(=O)COc2cccc(C)c2C)cc1,12% (active)
17,Cc1cccc(C(=O)Nc2ccc(N3CCN(c4ccc(F)cc4)CC3)c(C(=O)O)c2)c1,63% (inactive)
18,CCN(CC)C(=O)c1sc2c(c1C)c(=O)n(Cc1ccccc1)c(=O)n2Cc1ccc(Cl)cc1,73% (inactive)
19,O=S(=O)(Nc1nc2n(n1)C(c1ccc(F)cc1)C=C(c1ccccc1)N2)c1ccccc1 (stereo unspecified),74% (inactive)
20,Cc1ccc(C(=O)Nc2nc(-c3nnn(-c4cccc(C(F)(F)F)c4)c3C)ns2)cc1,75% (inactive)
21,CCN(CC)CCCNC(=O)c1c(C)oc2ncnc(N3CCOCC3)c12,136% (inactive)
22,COC(=O)c1cc2oc(C)cc2n1Cc1c(C)cc(C)cc1C,33% (inactive)
23,CCOc1ccc(CCNC(=O)c2cc3cc4ccc(OC)cc4nc3s2)cc1OCC,101% (inactive)
24,Cc1cccc(N2CC(c3nc4ccccc4n3CCC3CCCCC3)CC2=O)c1 (stereo unspecified),44% (inactive)
